# Bioassay records from PubChem BioAssay.
# The full list was thinned out, with hits kept by preference.
# Tg IFNy HTS = blocks Toxoplasma gondii growth in the presence of IFN-gamma; Toxoplasma gondii growth in IFN-gamma-treated host cells; hits give low values; activity change, negative = inhibition, % (test concentration not listed); 69,000 tested, 3.8% active; in the data active = activity change below about -70%, passing the limit was not always enough;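 note: host cells are HeLa cells infected with Toxoplasma gondii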
# * marks the source's active call; other numbers are inactive results; i = inactive; ! = not confirmed by another sample.
SMILES,Tg IFNy HTS
O=C(c1cc2cccnc2n(Cc2ccc(F)cc2)c1=O)N(Cc1ccccc1)c1ccccc1,-29
N#Cc1cccc(-c2ccc(C3[C@@H]4CN(Cc5ccccc5)C[C@H]3N4)cc2)c1 (some centres not stated),-21
CC(C)(C)NC(=O)CCN1CCOCC1,12
Cc1nnc(CN2CCCC(CCc3ccccc3C(F)(F)F)C2)o1 (configuration not stated),3
CC(=O)O/N=C1\Sc2ccccc2C1=O,113
COC1C(O)[C@@H](O)C(O)C(O)[C@H]1O (some centres not stated),14
CC(=O)Nc1ccc(-c2cn(Cc3ccc(Cl)cc3)nn2)cc1,10
Cc1cc(C)cc(-c2ccccc2CC2CN(C(=O)c3ccncc3)CCNC2=O)c1 (configuration not stated),5
CC(=O)Nc1ccc(OC(=O)c2ccccc2O)cc1,8
CNC(=S)N1N=C(c2c(-c3ccccc3)c3cc(Cl)ccc3[nH]c2=O)CC1c1ccccc1OC (configuration not stated),-40
CCN(CC)c1ncc2c(c1C(=O)O)CCN(Cc1cnn(C)c1)C2,-3
Cc1nc(-c2ccccn2)sc1C(=O)Nc1ccc2c(c1)nc(C(C)C)n2C,-11
CC1Oc2ccc(NCc3cccc(OCc4cccnc4)c3)cc2N(C)C1=O (configuration not stated),104
Cc1ccc(NC(=O)C(=O)NCCc2sc(-c3ccccc3)nc2C)cc1,-3
O=C(c1cn[nH]c1-n1cnnn1)N1CCCC(CCc2ccc(F)cc2)C1 (configuration not stated),-13
CC(C)CN1C(=O)CCc2cc(NC(=O)C3CCCCC3)ccc21,-37
CC(C)CCNC(=O)Cn1ncc2c(N3CCC(C)CC3)ncnc21,131
COC(=O)c1ccccc1-c1ccccc1C(=O)OC,-59
CCn1cncc1Cn1cnc(-c2ccccc2)c1-c1cccc(C)n1,3
COc1ccc(S(=O)(=O)N2CCC(c3ccc4c(C)nn(C)c4n3)CC2)cc1,-91*
CCn1nnnc1SCC(=O)N1c2ccccc2Sc2ccccc21,-11
Cc1nc(CC(=O)NC2(C#Cc3cncc(C(N)=O)c3)CCCCC2)cs1,76
N#Cc1cccc(-c2ccc3c(c2)[C@H]2[C@H](CCN2C(=O)c2ccccc2F)[C@H](CO)N3)c1,10
Cc1cc(C)c(NC(=O)C(=O)NCCc2csc(-c3cccc(F)c3)n2)c(C)c1,-80*
Cc1ccc(C(=O)NCCc2sc(-c3cccc(F)c3)nc2C)cc1,-1
SMILES,Tg IFNy HTS
COC(=O)c1ccc(NC(=O)c2ccccc2SC)cc1,92
Cc1c(-c2ccc(F)cc2)[nH]c2ccc(CNS(=O)(=O)C3CC3)cc12,0
CCCCOc1cc(CC2CNC(=O)N2)ccc1OC (configuration not stated),-72*!
Cc1c(NC(=O)CNS(=O)(=O)c2cccs2)n[nH]c1-c1cccs1,28
C[C@H]1CN([C@@H](C)CO)S(=O)(=O)c2ccc(C#CC(C)(C)O)cc2O[C@@H]1CN(C)Cc1ccc(F)cc1,-2
CC1=CC(C)(C)N(C(=O)c2ccccc2)c2ccc(OC(=O)c3ccccc3)cc21,-51
O=C(NC1CCSC1=O)c1sc2ccccc2c1Cl (configuration not stated),29
O=C(Cn1c(=O)cc(C(=O)N2CCOCC2)c2ccccc21)Nc1ccc(Cl)cc1,20
Cn1cccc1C(=O)N1CCN2C[C@H](Oc3cccc(F)c3)C[C@@H]2C1,2
Cc1nccn1-c1ccccc1CNC(=O)c1cn[nH]n1,20
COc1ccc(NC2=NC(c3ccc(Cl)cc3)n3c(nc(C)cc3=O)N2)cc1 (configuration not stated),-86*
CC(C)N=C(N)/N=C(\N)Nc1ccc(Cl)cc1,12
O=C(NC(=O)c1ccccc1O)c1ccoc1,-84*
Cc1nc2ncccn2c1C(=O)N1CCCC2(C1)C(=O)Nc1ccccc12 (configuration not stated),-82*
CCN(Cc1noc(CC(C)C)n1)C(=O)C1CCCO1 (configuration not stated),3
Cc1csc2nc(=O)c(-c3ccccc3NC(=O)C(C)c3ccccc3)nn12 (configuration not stated),-11
Clc1cccc(Nc2nnc(-c3ccccc3)c3ccccc23)c1,2
COCCN(Cc1cnn(C)c1)C(=O)C(=O)c1cccs1,3
O=[N+]([O-])c1cc(/C=N/n2cnnc2)ccc1N1CCCC1,-90*
O=C([C@H]1CN(Cc2cccs2)C[C@@H]2OCC[C@@H]21)N1CCCC1,-1
COc1ccc(S(=O)(=O)NCc2nc(-c3ccccc3)oc2C)cc1,20
CCn1c(-c2cc(NC(=O)c3ccncc3)n[nH]2)cc2ccc(OC)cc21,-92*
CC1CCCN(C(=O)CCn2c(C(F)F)cc3cccnc32)C1 (configuration not stated),-56
CC(C)(C)c1[nH]cnc1/C=c1\[nH]c(=O)/c(=C/c2ccccc2)[nH]c1=O,-87*
O=S(=O)(Cc1ccccc1)N1CC2CN(Cc3ccccc3)CC2C1 (configuration not stated),-14
SMILES,Tg IFNy HTS
CCO[C@H]1CN(C(=O)N2CCCC2)[C@H]2CCCO[C@@H]12,-96*
CSC1=NC(c2ccc(N(C)C)cc2)NN1 (configuration not stated),201
Cc1ccc(Nc2nc(C(=O)Nc3c(C)cc(C)cc3C)nc3ccccc23)cc1,-60
Cc1cc(C(=O)Nc2ccc3c(c2)C(=O)N(C)[C@@H]2CC[C@@H](CC(=O)O)O[C@H]2CO3)no1,14
COc1ccc2c(c1)c1c(n2Cc2ccccc2)CCCC1,19
CC(C)Oc1ccc(NC(=O)c2nc3c(n2C(C)C)CCN(C(=O)c2ccccc2)C3)cc1,-89*
Cc1ccc(C)c(CNC(=O)c2ccc(-c3nc(CN4CCN(c5ccccc5)CC4)c(C)o3)cc2)c1,-79*
COC(=O)c1cnc(Sc2ccc(Cl)cc2)nc1C(F)(F)F,-101*
COc1ccc(-n2cccn2)c(CN2CC(c3ccncc3)C2)c1,-4
COc1ccc(-c2nc(Cn3ccn4nc(-c5ccccc5)cc4c3=O)c(C)o2)cc1,-29
C/C=C/c1ccc(C2[C@@H]3CN(C(=O)Nc4ccc(C(F)(F)F)cc4)C[C@H]2N3)cc1 (some centres not stated),-79*!
Cc1cc(C)n(CC(C)Nc2ccc(-c3nccn3C)nn2)n1 (configuration not stated),i
Cc1cccn2c(CC(=O)N3CCC4(CCOCC4)CC3)cnc12,4
O=S(=O)(c1ccc(F)cc1)N1CCc2nc(-c3ccccc3)sc2C1,45
O=C(NC(c1nccs1)C1CCCN(Cc2cccc(F)c2)C1)c1ccccc1 (configuration not stated),20
CCOc1ccc(S(=O)(=O)N2CCc3nc(-c4cccc(OC)c4)sc3C2)cc1,-23
CCc1nn2c(NCCO)c(C)c(C)nc2c1-c1ccc(F)cc1,3
O=C1Cc2c([nH]c3ccc(Br)cc23)-c2ncccc2N1,-7
CC(C)Cc1ccc(S(=O)(=O)N2CCc3nc(-c4ccccc4)sc3C2)cc1,30
Cc1nc(CC(=O)N2CCOC(C)(C(=O)NC3CCCC3)C2)cs1 (configuration not stated),-3
Cc1ccc(OCCN2CCOCC2)c(NC(=O)c2cc3cc(C)ccc3n2C)c1,-14
O=C(Nc1ccc2c(c1)OCO2)N1CCC2(CC1)Nc1ccccc1-n1cccc12,i
Cc1occc1C(=O)N(C)Cc1csc(C(C)C)n1,1
